Source: PubChem (NMMLSC)
Proteasome disasm – inhibitors of ATP-driven 26S proteasome dissociation, primary screen, biochemical, bead-based flow cytometry, GFP-tagged proteasome | inhibition of disassembly, % (no concentration beside the values) | 0.2% of 24,000 active | anti-FLAG beads, GFP-proteasome disassembly;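 active = inhibition of disassembly above about 33%, limit read from the data; inconclusive = likely self-fluorescent, control bead median signal at least 40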;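 also: plate controls were ATP control with full disassembly for no effect and ATP-gamma-S intact proteasomes for full effect; higher percent means more bead fluorescence retained so stronger block of disassembly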
LNCaP diff act – activators of LNCaP prostate cell differentiation, primary screen, flow cytometry side scatter; AID 795, 2007; 4 d; side scatter shift, % at 10 µM; 0.56% of 24,000 active;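 active = side scatter shift above 30%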;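 also: androgen-responsive LNCaP prostate cancer cells in charcoal-stripped serum medium; percent of cells past a gate set so DMSO wells show 10% shift; higher shift means more granular cells and more differentiation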
Jurkat autofluor – compound autofluorescence on Jurkat cells, primary screen, artefact control for VLA-4 allosteric ligand project, cell-based, flow cytometry | fluorescence ratio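 (tested at 10 µM compound in the well)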 | 0.61% of 24,000 active | hits give high values; 1 = vehicle-only cell background;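 active = fluorescence ratio above 2.44, which is 1 plus 3 SD of all ratios; inconclusive = signal too bright to measure linearly, ratio around 10 or more; inactive = fluorescence ratio below 2.44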;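 also: green fluorescence of cells measured with 488 nm excitation and 530 nm emission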
VLA-4 antagonist – inhibitors of LDV-FITC binding to Mn2+-activated VLA-4, primary screen, Jurkat cells; LDV-FITC binding with Mn2+, flow cytometry; 100% = Mn2+-driven binding gain fully reversed; inhibition, % at 10 µM (by protocol); AID 529, 2006; 0.2% of 24,000 active;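 active = inhibition above 50%; inconclusive = compound itself fluorescent, judged against control cell fluorescence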;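 also: 0% = Mn2+ stimulated cells lacking compound and 100% = ligand binding without Mn2+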
VLA-4 agonist – enhancers of LDV-FITC binding to VLA-4 integrin, primary screen, Jurkat cells, flow cytometry. activation, % at 10 µM (by protocol). AID 528, 2006. Integrin alpha-4 (Homo sapiens), P13612. 24,000 tested, under 10 active;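 active = fluorescent ligand binding to cells raised by more than 40% of the manganese-induced maximum; inconclusive = compound's own fluorescence above 85% of the ligand control signal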;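 also: 0% = ligand binding without compound and 100% = manganese-stimulated maximal binding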
Numbers without * were called inactive; ? = inconclusive; . = no result given. A selection: hits, their analogues and other compounds. The true share with any hit is near 1.4%.

SMILES | Proteasome disasm | LNCaP diff act | Jurkat autofluor | VLA-4 antagonist | VLA-4 agonist
CCOCCCNC(=O)c1cn(C)c(=O)c2cc(OC)c(OC)cc12 | -1 | 9 | 1.1 | ? | ?
CC(=O)Nc1cc(C(=O)N2CCOCC2)ccc1S(=O)(=O)c1ccc(C)cc1 | 0 | 37* | 1.1 | ? | -5
CCN(CC)CCCNC(=O)c1cc2c(-c3ccc(Cl)cc3)nn(C)c2s1 | 0 | 52* | 1.3 | ? | ?
O=S(=O)(c1ccc(Oc2ccc(-c3nnco3)cc2)nc1)N1CCC(Cc2ccccc2)CC1 | 0 | 14 | 1.1 | -10 | 5
CN(C)c1ccc(C2C=C(c3ccc(Cl)cc3OC(F)F)Nc3ncnn32)cc1 (stereo not drawn) | 19 | 16 | 2.8* | ? | ?
O=C(C1CCN(c2nnc(-n3cccc3)s2)CC1)N1CCOCC1 | 1 | 8 | 0.95 | -9 | 3
c1ccc2c(c1)nc(Nc1ccc3c(c1)OCO3)c1nnnn12 | 0 | 14 | 3.2* | ? | ?
COc1ccc(CNC(=O)CN(C(=O)c2ccc(CN3CCOCC3)o2)C2CCCC2)cc1 | 1 | 3 | 0.97 | -16 | -2
C=CCOC(=O)C1=C(C)OC(N)=C(C#N)C1c1ccccc1F (stereo not drawn) | 2 | 2 | 1.2 | 5 | -6
COC(=O)c1ccccc1NC(=O)c1cnc2sccn2c1=O | -10 | 9 | 1 | ? | ?
Cc1ccc2nc(NC(=O)C3CCCN(S(=O)(=O)c4cccc5nsnc45)C3)sc2c1 (stereo not drawn) | 151* | 6 | 1.9 | ? | ?
CN(C)c1ccc(/C=c2\sc3nc(-c4ccccc4)nn3c2=O)cc1 | ? | 5 | 8.2* | ? | ?
COC(=O)c1ccccc1NC(=O)CN1C(=O)C2CCCN2c2ncc(Cl)cc21 (stereo not drawn) | 49* | 8 | 1.5 | ? | ?
CCN(CC)CCCNC(=O)c1cc(-c2ccc(Cl)c(Cl)c2)on1 | 2 | 48* | 1.1 | 6 | 3
Cc1ccc(Cn2ccc(NC(=O)c3cc(-c4ccc(Br)cc4)on3)n2)cc1 | 2 | 35* | 0.98 | -3 | 8
Cc1cccc(-c2nsc(SCC(=O)Nc3nccs3)n2)c1 | 1 | 34* | 1.1 | 13 | -5
CCCc1[nH]nc2c1C(CCc1ccccc1)C(C#N)=C(N)O2 (stereo not drawn) | 2 | 4 | 1.2 | 61* | -10
O=C(CN1C(=O)C2CCCN2c2ncc(Cl)cc21)NCc1ccc2c(c1)OCO2 (stereo not drawn) | 55* | 10 | 1.2 | -33 | -5
c1ccc2c(c1)CCCN2c1nc2ccccc2n2cnnc12 | -1 | 4 | 2.6* | ? | ?
COC(=O)Nc1sccc1C(=O)Nc1sccc1C(=O)OC | 6 | 32* | 2.2 | ? | ?
CCN(CC)S(=O)(=O)c1ccc(Nc2nc3ccccc3n3nnnc23)cc1 | 6 | 6 | 3.2* | ? | ?
CCN(CC)CCCNC(=O)c1cc(-c2ccc(O)cc2)on1 | 2 | 12 | 0.98 | -4 | 3
Cc1ccc(O)c(C(=O)c2cc(C#N)c(=O)n(CC3CCCO3)c2)c1 (stereo not drawn) | 6 | 7 | 1.3 | -14 | 6
CC(C)(C)OC(=O)N1CCC(C(=O)N2CCCCCC2)CC1 | -1 | 31* | 1.1 | -2 | 2
Cc1cc(=O)oc2c1c(C)nn2-c1ccc(C(=O)OC(C)C)cc1 | 11 | 7 | 1.2 | -10 | -1
SMILES | Proteasome disasm | LNCaP diff act | Jurkat autofluor | VLA-4 antagonist | VLA-4 agonist
CC(C)(C)OC(=O)N1CCC(C(=O)N2CCOCC2)CC1 | -2 | 21 | 1.1 | -21 | 7
CCCc1[nH]nc2c1C(c1cccc(OC(=O)c3ccco3)c1)C(C#N)=C(N)O2 (stereo not drawn) | -1 | 7 | 1.1 | 11 | -4
CCC(C)NC(=O)c1cn(C)c(=O)c2cc(OC)c(OC)cc12 (stereo not drawn) | -2 | 37* | 0.91 | 23 | -2
Cc1cccc(OCC(=O)NCc2ccncc2)c1C | -1 | 3 | 1.1 | -10 | -3
COc1cccc(N2CCN(c3ncnc4c3[nH]c3ccc(F)cc34)CC2C)c1 (stereo not drawn) | 5 | 3 | 1.1 | 95* | -36
CCc1cccc(NC(=O)CN(c2ccc(OC)cc2)S(=O)(=O)c2c(C)n[nH]c2C)c1 | -1 | 8 | 0.91 | 62* | -7
CCN(CC)S(=O)(=O)c1ccc(NC(=O)Cn2cnc3ccccc3c2=O)cc1 | 0 | 14 | 1 | -5 | -3
Cc1cccc(-c2nsc(SCC(=O)N3CCCC3)n2)c1 | 1 | 24 | 1.1 | 15 | -9
Cc1ccc2nc(NC(=O)C3CCN(S(=O)(=O)c4cccc5nsnc45)CC3)sc2c1 | 0 | 1 | 1.1 | 7 | -11
COC(=O)Cn1cnc2c(nnn2Cc2ccc(Cl)cc2)c1=O | 2 | 5 | 1.1 | -12 | -3
CCOC(=O)N1CCN(c2c(N3CCN(c4ccccn4)CC3)c(=O)c2=O)CC1 | -2 | 7 | 1.2 | -6 | -46
COc1ccc2[nH]c3c(N4CC(C)OC(C)C4)ncnc3c2c1 (stereo not drawn) | . | . | 1 | 13 | 8
COc1ccc(C(=O)c2coc3ccc(O)c(CN4CCCC4)c23)cc1 | 0 | 6 | 1 | 12 | -5
O=C(Nc1ccc(C(F)(F)F)cc1)C1CCCN1S(=O)(=O)c1cccc2cccnc12 (stereo not drawn) | 0 | 6 | 1.2 | ? | ?
O=C(c1nc2n(n1)C(c1ccc(Cl)cc1)C=C(c1ccccc1)N2)N1CCOCC1 (stereo not drawn) | 3 | 13 | 3.5* | ? | ?
COc1ccc(-c2coc3c(CN4CCCCC4)c(O)c(CN4CCCCC4)c(O)c3c2=O)cc1 | 1 | 36* | 1.1 | 37 | -4
CC(=O)Nc1cc(C(=O)O)ccc1S(=O)(=O)c1ccc(C)cc1 | 1 | 2 | 1.1 | ? | ?
Cc1nc2ccc(F)cc2cc1C(=O)NCC1CCCO1 (stereo not drawn) | 9 | 8 | 3.4* | ? | ?
CN1CCN(CCCNC(=O)c2cc3c(-c4ccc(Cl)cc4)nn(C)c3s2)CC1 | -1 | 57* | 1.2 | ? | ?
CCC(CC)C(=O)Nc1c2cnn(-c3ccccc3)c2nc(=O)n1-c1ccccc1 | -1 | 5 | 1.1 | 53* | -17
COc1ccc(N2CCN(Cc3nc4c(c(=O)[nH]c(=O)n4C)n3CCCc3ccccc3)CC2)cc1 | -1 | 8 | 1.2 | 4 | -4
CCOC(=O)C(NC(=O)CC)(Nc1ccc(S(=O)(=O)Nc2ncccn2)cc1)C(F)(F)F (stereo not drawn) | 0 | 9 | 1.1 | ? | ?
CCN1C=C(Cc2cccs2)C2=C(C1)C(c1cccs1)C(C#N)=C(N)O2 (stereo not drawn) | 2 | . | 3.1* | ? | ?
COc1ccccc1OCC(=O)NCC1CCCCC1 | 0 | 3 | 1.1 | -14 | 5
